These results are taken from PubChem BioAssay (EPA / NIEHS).

The source made the active and inactive calls. How the source made its calls: active means hit-call score of the fitted dose curve at least 0.9, where 1 is the maximum; inactive means score below 0.9.

For the experiment, the target named is Signal transducer and activator of transcription 3 (Homo sapiens) (UniProt P40763). Description: ATG_STAT3_CIS: Attagene CIS-FACTORIAL HepG2 Assay for human Signal Transducer and Activator of Transcription 3 (STAT3) (AID 2282963). The conditions noted are these: HepG2, Attagene cis-factorial STAT3 reporter transcription; actives raise or lower the signal. As for the experimental part: ATG_CIS is a cell-based, multiplexed-readout assay that uses HepG2, a human liver cell line, with measurements taken at 24 hours after chemical dosing in a 24-well plate.ATG_STAT3_CIS is one of 52 assay component(s) measured or calculated from the ATG_CIS assay. It is designed to make measurements of mRNA induction, a form of inducible reporter, as detected with fluorescence intensity signals by Reverse transcription polymerase chain reaction (RT-PCR) and Capillary electrophoresis technology.Data from the assay component ATG_STAT3_CIS was analyzed into 1 assay endpoint. This assay endpoint, ATG_STAT3_CIS, was analyzed with bidirectional fitting relative to DMSO as the negative control and baseline of activity. Using a type of inducible reporter, measures of mRNA for gain or loss-of-signal activity can be used to understand the reporter gene at the transcription factor-level as they relate to the gene STAT3. Furthermore, this assay endpoint can be referred to as a primary readout, because this assay has produced multiple assay endpoints where this one serves a reporter gene function. To generalize the intended target to other relatable targets, this assay endpoint is annotated to the dna binding intended target family, where the subfamily is stat protein.
Chain of Signal transducer and activator of transcription 3 (Homo sapiens) (P40763 whole entry, looked up): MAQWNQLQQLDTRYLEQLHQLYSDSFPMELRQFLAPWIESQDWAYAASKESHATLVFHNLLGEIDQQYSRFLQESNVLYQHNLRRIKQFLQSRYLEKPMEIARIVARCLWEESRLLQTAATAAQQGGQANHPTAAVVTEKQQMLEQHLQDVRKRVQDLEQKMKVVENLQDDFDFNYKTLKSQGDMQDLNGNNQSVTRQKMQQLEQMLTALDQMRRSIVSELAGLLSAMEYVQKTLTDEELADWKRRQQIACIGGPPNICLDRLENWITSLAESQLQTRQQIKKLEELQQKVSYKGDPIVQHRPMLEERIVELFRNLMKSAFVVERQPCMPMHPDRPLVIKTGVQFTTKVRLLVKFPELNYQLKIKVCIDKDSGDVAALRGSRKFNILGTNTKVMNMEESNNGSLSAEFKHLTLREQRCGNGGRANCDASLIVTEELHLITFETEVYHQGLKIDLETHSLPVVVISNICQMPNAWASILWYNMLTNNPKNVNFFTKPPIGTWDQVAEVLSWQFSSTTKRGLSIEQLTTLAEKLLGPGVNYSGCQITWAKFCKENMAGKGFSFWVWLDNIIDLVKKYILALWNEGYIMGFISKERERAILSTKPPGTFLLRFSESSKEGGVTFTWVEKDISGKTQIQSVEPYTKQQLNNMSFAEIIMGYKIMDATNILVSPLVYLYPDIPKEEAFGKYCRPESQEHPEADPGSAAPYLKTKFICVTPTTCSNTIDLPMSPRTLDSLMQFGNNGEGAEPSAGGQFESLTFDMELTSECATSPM
Human liver HepG2 cells are transiently transfected with multiple reporter transcription units (MRTUs) in 6-well plates using FuGene 6 reagent (Roche; 3 ml FuGene/1 mg DNA). The MRTU constructs are regulated by a cis-regulating element (promoter). […] A major difference between the CIS and TRANS system is that in CIS activities of endogenous TFs are measured, whereas the TRANS assay evaluates changes in activities of exogenous, chimeric NR-Gal4 proteins. […] At the end of 24 hour incubation, total RNA was isolated using TriZol reagent (Invitrogen). The isolated RNA is then reverse-transcribed using oligo(dT) primer and Mo-MLV reverse transcriptase (Invitrogen) with DNAse I (Ambion) treatment for 30 min. The one-tenth of the produced cDNA was amplified by PCR using Taq DNA polymerase (Invitrogen) and two reporter sequence-specific primers. The PCR products were fluorescently labeled by primer extension with 6-arboxyfluorescein (6-FAM) 5'-labeled reporter sequence-specific primer (2 min at 95 C, 20 s at 68 C and 10 min at 72 C) and these products were digested with 5U of HpaI (New England Biolabs) for 2h at 37 C. The fragments were purified using Qiaquick PCR columns (Qiagen), analyzed on an ABI 3130xL genetic analyzer (Applied Biosystems) with peak positions identified by using a set of X-rhodamine (ROX)-labeled MapMarker1000 molecular weight standards (BioVentures). The raw capillary electrophoresis data was processed using Attagraph software (Attagene).
Consider `CCC[N+](=O)[O-]`, for which the result was inactive.

For the compound `CC1CCCC1.[C-]#[O+].[C-]#[O+].[C-]#[O+].[Mn]`, the call was inactive.

Consider `CCNCC`, for which the result was inactive.

In the case of `N#CCNCC#N`, the call was inactive.

Turning to `COc1cc(OC)c(OC)cc1C=O`, the compound was called inactive.

Regarding `Nc1c(Cl)c(Cl)c(Cl)c(Cl)c1Cl`, the compound was classed as inactive.

For `Clc1ccc(-c2ccccc2)cc1`, the result was inactive.

On to `COC(C)(C)CCC[C@H](C)C/C=C/C(C)=C/C(=O)OC(C)C`, for which the outcome was inactive.

As to `Nc1ccc(Cl)c(Cl)c1`, the result was inactive.

Turning to `CCN(CC)C(=S)S`, the outcome was inactive.

Consider `O=C(NCNC(=O)NC1C(=O)NC(=O)N1CO)NC1C(=O)NC(=O)N1CO` (stereo not given), for which the outcome was inactive.

For `NNc1ccccc1`, the call was inactive.

As for `O=[N+]([O-])c1ccc(Cl)cc1`, the result was inactive.

Take `C[N+](=O)[O-]`: the compound was classed as inactive.

Regarding `CC(C)(O)C#N`, the outcome was inactive.

Take `COc1cc(OC)nc(Oc2cccc(Oc3nc(OC)cc(OC)n3)c2C(=O)O)n1`: the result was inactive.

For `CNC(=N[N+](=O)[O-])NCC1CCOC1` (stereo not given), the outcome was inactive.

Take `C=COCCCl`: the result was inactive.

On to `CC(Cc1ccc(C(C)(C)C)cc1)CN1C[C@@H](C)O[C@@H](C)C1` (stereo not given in full), for which the compound was called inactive.

With `O=[N+]([O-])O`, the result was inactive.

With `C=CCN(CC=C)C(=O)C(Cl)Cl`, the result was inactive.

For `CC1OC(C)OC(C)O1` (stereo not given), the outcome was inactive.

With `CCCCCc1cc(O)cc(O)c1`, the result was inactive.

For `[CH3][Sn]([CH3])([Cl])[Cl]`, the outcome was inactive.

In the case of `COCC(=O)N(c1c(C)cccc1C)N1CCOC1=O`, the compound was classed as inactive.

Regarding `S=c1[nH]c2ccccc2[nH]1`, the compound was called inactive.

With `CC=Cc1ccc2c(c1)OCO2`, the compound was called inactive.

Consider `CCCCCCCCCCCC#N`, for which the outcome was inactive.

Regarding `[Cl-].[Cl-].[Cl-].[Yb+3]`, the compound was called inactive.

The term AC50 denotes the concentration giving half of the maximal activity seen. Turning to `Nc1ccccc1C(=O)Oc1ccc2ccccc2c1`, the AC50 is 74.5 µM (active).

For `CC(C)CCCCCCCOC(=O)c1ccccc1C(=O)OCCCCCCCC(C)C`, the compound was called inactive.

Regarding `O=C(CCN1CC1)OCC(CO)(COC(=O)CCN1CC1)COC(=O)CCN1CC1`, the call was inactive.

As to `CN(N=O)c1ccccc1`, the compound was called inactive.

With `ClC1=C(Cl)[C@]2(Cl)[C@@H]3[C@@H](Cl)[C@H](Cl)C[C@@H]3[C@@]1(Cl)C2(Cl)Cl`, the compound was classed as inactive.

For `CC(C)c1ccc(O)cc1`, the call was inactive.

In the case of `COc1ncc(F)c2nc(S(=O)(=O)Nc3c(F)cccc3F)nn12`, the outcome was inactive.

On to `c1ccc(P(c2ccccc2)c2ccccc2)cc1`, for which the compound was called inactive.

`C=CC(=O)OCCO`: the compound was classed as inactive.

Take `O=C(O)CCCc1ccc(N(CCCl)CCCl)cc1`: the outcome was inactive.

`C=C(Cl)Cl`: the compound was classed as inactive.
